This note sets out measurements from PubChem BioAssay.

Test [1] concerns Wnt5a (protein binding on small-molecule microarray). The experiment in a line: small molecules binding Wnt5a protein – biophysical, small-molecule microarray, 635/667 nm fluorescence, primary screen (AID 1142).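 Further: fluorescence read at 667 nm with signal to noise per printed feature.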 Particulars: 635 nm fluorescence, higher = more signal.
Test [2] in a line: ATP-based viability of Huh7 replicon cells – cell-based, CellTiter-Glo luminescence, basal, 48 h, cytotoxicity control for HCV replication inhibitor project, primary screen (AID 1143).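 Further: Huh7 hepatoma cells carrying a hepatitis C replication reporter with no stimulus; test concentration not given here.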 Particulars: higher = more signal, called active from +8 up or from −8 down. Background: A replicon is a self-replicating genome or part of one, used to study replication in cells.
The nature of test [3]: Pseudomonas biofilm growth suppression – PAO1 strain, BacTiter-Glo luminescence, LB-PBS, primary screen (AID 1144). Particulars: P. aeruginosa PAO1 biofilm, 12 h, higher = more signal.
The nature of test [4]: basal CRE-LacZ reporter activity in PC12 – cell-based, unstimulated, primary screen (AID 1145). The note with it: no forskolin, luminescence, 4.5 h, higher = more signal, called active from +8 up or from −8 down.
Test [5] is described as follows: forskolin-driven CRE-LacZ activity in PC12 – cell-based, CRE-LacZ reporter, forskolin-stimulated, primary screen (AID 1146).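 Further: PC12 cells with 6xCRE LacZ reporter stimulated by forskolin 10 µM; beta-galactosidase reporter signal reflecting CREB driven transcription.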 Particulars: luminescence, 4.5 h, higher = more signal, called active from +8 up or from −8 down.
Test [6] addresses Streptavidin (Streptomyces avidinii) (UniProt P22629). The experiment in a line: compounds binding control protein streptavidin – biophysical, small-molecule microarray, 635/667 nm fluorescence, artefact control for SMM compound annotation, primary screen (AID 1147).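 Further: signal reflects streptavidin binding to arrayed compounds as a control protein.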 Particulars: higher = more signal.
Test [7] in a line: probe aInhba binding on compound microarray – biochemical, small-molecule microarray, 635/667 nm fluorescence, primary screen (AID 1148).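 Further: score merges 667nm spot fluorescence with signal-to-noise for antibody binding to printed compounds.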 The note with it: higher = more signal.
Test [8] addresses Torsin-1A (Homo sapiens) (UniProt O14656). The experiment in a line: TOR1A wild-type binding on microarray – cell lysate, small-molecule microarray, lysate, 635/667 nm, primary screen (AID 1149). Particulars: COS7 hTOR1A-WT lysate, 635 nm fluorescence, higher = more signal.
Test [9] shares this target. Briefly: torsin A mutant lysate binding on microarrays – cell lysate, small-molecule microarray, COS7 lysate, 635/667 nm fluorescence, primary screen (AID 1150).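 Further: score pools 667 nm emission and signal to noise measuring lysate protein binding.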 Particulars: COS7 hTOR1A mutant lysate, 635 nm fluorescence, higher = more signal.
The test system of test [10] is Sonic hedgehog protein (Shh). The experiment in a line: Sonic hedgehog microarray binding compounds – biochemical, small-molecule microarray, 635/667 nm fluorescence, primary screen (AID 1151).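 Further: Shh protein binding to compounds spotted on small-molecule microarray slides; score combines spot fluorescence intensity with signal-to-noise across triplicate slides.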 Particulars: 635 nm fluorescence, higher = more signal.
Test [11] in a line: optical density shifts of acrAB sulA E. coli – strain DRC41, OD650, 48 h, E. coli filamentation inducer project, primary screen (AID 1152).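 Further: E. coli MC1000 strain DRC41 lacking acrAB efflux pump and sulA.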 The note with it: higher = more signal, called active from +8 up or from −8 down.
Test [12] in a line: probe aLefty1 binding on compound microarray – biochemical, small-molecule microarray, 635/667 nm fluorescence, primary screen (AID 1153).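 Further: score merges spot fluorescence with signal-to-noise ratio from the scanned slide images.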 The note with it: higher = more signal.
Test [13] in a line: plasmodial surface anion channel blockers, osmotic lysis – cell-based, P. falciparum Indochina, OD700, 1 h, primary screen (AID 1154). The note with it: P. falciparum Indochina infected RBC osmotic lysis, higher = more signal, called active from +8 up or from −8 down.
The nature of test [14]: plasmodial surface anion channel blockers, osmotic lysis – cell-based, P. falciparum Indochina, OD700, 2 h, primary screen (AID 1155).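 Further: lysis reports solute entry through the parasite surface anion channel PSAC.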 Particulars: P. falciparum Indochina infected erythrocytes, higher = more signal, called active from +8 up or from −8 down.
Test [15] in a line: changes in parasitized red cell lysis, either direction – P. falciparum Indochina, OD700, 3 h, PSAC antagonist project, primary screen (AID 1156). Particulars: P. falciparum-infected erythrocytes, osmotic lysis, higher = more signal, called active from +8 up or from −8 down.
Test [16] can be described thus: plasmodial surface anion channel blockers, osmotic lysis – cell-based, P. falciparum Indochina, OD700, 18 h, primary screen (AID 1157). The note with it: P. falciparum Indochina infected erythrocytes, osmotic lysis OD700, 18 h; higher = more signal, called active from +8 up or from −8 down.
A short description of test [17]: S6 kinase pathway phospho-S6 level changes – cell-based, A549, cytoblot, luminescence, serum-stimulated, primary screen (AID 1158).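 Further: serum-stimulated A549 lung adenocarcinoma cells; signal is phosphorylated S6 detected by cytoblot immunostaining with HRP secondary.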 The note with it: 5 h, higher = more signal.
In test [18] the target is NADPH oxidase 2 (Homo sapiens) (UniProt P04839). Briefly: compounds shifting NOX2 Amplex Red fluorescence – cell-based, HEK293-NOX2, PMA-stimulated, NOX inhibitor project, primary screen (AID 1159). Further: test concentration not given here. Particulars: 45 min, higher = more signal, called active from +8 up or from −8 down.
Chain of NADPH oxidase 2 (Homo sapiens) (P04839 whole entry, looked up): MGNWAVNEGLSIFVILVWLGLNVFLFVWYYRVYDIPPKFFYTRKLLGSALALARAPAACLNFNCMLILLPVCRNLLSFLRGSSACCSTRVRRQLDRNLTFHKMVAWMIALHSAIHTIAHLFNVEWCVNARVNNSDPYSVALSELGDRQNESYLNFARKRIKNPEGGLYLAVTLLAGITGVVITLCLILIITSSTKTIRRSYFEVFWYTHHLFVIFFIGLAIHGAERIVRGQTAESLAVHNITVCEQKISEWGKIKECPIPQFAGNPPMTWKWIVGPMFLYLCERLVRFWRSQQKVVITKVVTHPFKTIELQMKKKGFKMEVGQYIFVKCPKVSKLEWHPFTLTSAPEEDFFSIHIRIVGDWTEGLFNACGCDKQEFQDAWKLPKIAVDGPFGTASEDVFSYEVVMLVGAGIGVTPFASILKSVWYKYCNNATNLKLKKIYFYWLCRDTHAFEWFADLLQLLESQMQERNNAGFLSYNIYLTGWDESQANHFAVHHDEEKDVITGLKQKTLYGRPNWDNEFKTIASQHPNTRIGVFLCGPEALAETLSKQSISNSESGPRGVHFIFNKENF
The target of test [19] is NADPH oxidase 4 (Homo sapiens) (UniProt Q9NPH5). Briefly: compounds shifting NOX4 Amplex Red fluorescence – cell-based, HEK293-NOX4, tetracycline-induced, NOX inhibitor project, primary screen (AID 1160). The note with it: HEK293-NOX4, Amplex Red H2O2 fluorescence, 45 min; higher = more signal, called active from +8 up or from −8 down.
Chain of NADPH oxidase 4 (Homo sapiens) (Q9NPH5 whole entry, looked up): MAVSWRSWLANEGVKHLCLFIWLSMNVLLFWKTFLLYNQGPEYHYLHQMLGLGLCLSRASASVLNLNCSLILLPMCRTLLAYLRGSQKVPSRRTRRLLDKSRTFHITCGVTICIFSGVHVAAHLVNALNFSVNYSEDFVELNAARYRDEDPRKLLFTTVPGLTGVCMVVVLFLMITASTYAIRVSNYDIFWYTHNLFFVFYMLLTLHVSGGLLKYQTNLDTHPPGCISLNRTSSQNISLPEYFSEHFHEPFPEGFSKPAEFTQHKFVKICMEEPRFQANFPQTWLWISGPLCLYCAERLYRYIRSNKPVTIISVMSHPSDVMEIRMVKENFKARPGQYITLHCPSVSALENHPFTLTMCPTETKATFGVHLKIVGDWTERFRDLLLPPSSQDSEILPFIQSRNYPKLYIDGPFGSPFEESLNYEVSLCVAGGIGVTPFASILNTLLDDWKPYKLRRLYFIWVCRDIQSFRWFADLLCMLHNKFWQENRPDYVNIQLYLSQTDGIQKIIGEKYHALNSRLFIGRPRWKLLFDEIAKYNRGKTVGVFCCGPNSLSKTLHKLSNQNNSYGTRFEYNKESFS
The target in test [20] is NADPH oxidase 5 (Homo sapiens) (UniProt Q96PH1). The experiment in a line: compounds shifting NOX5 Amplex Red fluorescence – cell-based, HEK293-NOX5, NOX inhibitor project, primary screen (AID 1161). The note with it: HEK293-NOX5, ionomycin, 45 min, higher = more signal.
Chain of NADPH oxidase 5 (Homo sapiens) (Q96PH1 whole entry, looked up): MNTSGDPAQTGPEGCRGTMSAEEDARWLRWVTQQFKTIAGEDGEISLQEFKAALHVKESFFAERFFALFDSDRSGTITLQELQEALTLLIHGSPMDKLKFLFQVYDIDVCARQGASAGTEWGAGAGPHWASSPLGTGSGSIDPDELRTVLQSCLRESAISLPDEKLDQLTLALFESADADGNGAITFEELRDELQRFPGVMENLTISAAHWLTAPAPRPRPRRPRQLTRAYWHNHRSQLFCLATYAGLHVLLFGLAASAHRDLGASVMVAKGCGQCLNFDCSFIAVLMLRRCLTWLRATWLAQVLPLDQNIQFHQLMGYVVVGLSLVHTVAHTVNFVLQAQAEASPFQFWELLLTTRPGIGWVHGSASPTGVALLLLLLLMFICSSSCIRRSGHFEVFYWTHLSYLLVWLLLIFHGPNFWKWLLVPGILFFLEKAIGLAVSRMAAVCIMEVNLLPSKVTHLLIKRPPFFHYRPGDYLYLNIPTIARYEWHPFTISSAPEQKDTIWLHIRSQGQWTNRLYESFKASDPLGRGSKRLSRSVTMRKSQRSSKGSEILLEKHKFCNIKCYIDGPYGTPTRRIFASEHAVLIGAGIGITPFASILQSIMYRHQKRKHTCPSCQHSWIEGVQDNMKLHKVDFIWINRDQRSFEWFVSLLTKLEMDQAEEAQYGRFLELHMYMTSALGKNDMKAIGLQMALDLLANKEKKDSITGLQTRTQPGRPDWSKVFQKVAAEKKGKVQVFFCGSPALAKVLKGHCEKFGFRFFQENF

The source made the active and inactive calls. Unless noted, how the calls were made is not given here.

Chain of Streptavidin (Streptomyces avidinii) (P22629 whole entry, looked up): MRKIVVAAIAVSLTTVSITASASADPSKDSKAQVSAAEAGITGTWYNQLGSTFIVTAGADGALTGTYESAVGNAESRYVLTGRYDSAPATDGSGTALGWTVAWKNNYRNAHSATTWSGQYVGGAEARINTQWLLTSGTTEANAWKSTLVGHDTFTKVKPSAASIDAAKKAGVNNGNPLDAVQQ
Chain of Torsin-1A (Homo sapiens) (O14656 whole entry, looked up): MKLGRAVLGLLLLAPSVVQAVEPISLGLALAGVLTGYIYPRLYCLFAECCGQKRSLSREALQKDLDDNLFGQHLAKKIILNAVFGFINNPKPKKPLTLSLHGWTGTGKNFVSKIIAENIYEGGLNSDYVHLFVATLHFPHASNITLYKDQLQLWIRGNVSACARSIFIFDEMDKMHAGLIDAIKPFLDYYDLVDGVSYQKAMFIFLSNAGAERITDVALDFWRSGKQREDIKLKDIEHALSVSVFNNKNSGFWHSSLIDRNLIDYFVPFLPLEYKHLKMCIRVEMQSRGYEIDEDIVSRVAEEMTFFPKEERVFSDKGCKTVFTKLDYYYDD

As to `CCCN1C(=O)[C@@H]2Cc3c([nH]c4ccccc34)[C@@H](c3cccc(O)c3)N2C1=O`, the composite z-score is -0.0436 in [1]; -0.294 in test [6]; -0.024 in test [7]; 0.288 with Torsin-1A (Homo sapiens) [8]; 0.193 in the test with Torsin-1A (Homo sapiens) [9]; 0.216 in [10]. Also, the composite z-score in [12] is 0.0742. In addition, the z-score in test [2] was 0.792 (inactive); in test [3], -0.23 (inactive); in [4], -0.374 (inactive); in test [5], -0.0707 (inactive); in [11], -0.524 (inactive); in [13], -0.578 (inactive). Also, the z-score in test [14] was -0.108 (inactive); in test [15], -0.539 (inactive); in [16], -0.114 (inactive); in test [17], 0.257; in [18] it was -0.904 (inactive); in test [19], -1.02 (inactive). Further, the z-score in [20] was -0.413.

Regarding `CCCCC(CC)C(O)C1C=CC2C(=O)NC(=O)C2N1Nc1ccccn1` (stereo not given), the composite z-score was -0.129 in test [1]; 0.91 in test [6]; -0.0405 in [7]; 0.312 in the test with Torsin-1A (Homo sapiens) [8]; 0.624 with Torsin-1A (Homo sapiens) [9]; -0.0493 in test [10]. In test [12], this compound showed a composite z-score of -0.0754. Moreover, the z-score in test [2] is 0.683 (inactive); in test [3], -1.03 (inactive); in test [4], -0.322 (inactive); in test [5], -0.634 (inactive); in test [11], -0.757 (inactive); in test [13], 1.68 (inactive). Besides, the z-score in test [14] was 0.648 (inactive); in [15] it was 0.186 (inactive); in test [16] it was 0.408 (inactive); in [17], -0.606; in test [18], 0.201 (inactive); in [19], -3.35 (inactive). In addition, the z-score in test [20] is -2.14.

In the case of `CC(C)c1ccc(NN2C(C(O)c3cccs3)C=CC3C(=O)N(c4ccccc4)C(=O)C32)cc1` (stereo not given), the composite z-score was 0.119 in test [1]; 1.78 in test [6]; 0.152 in test [7]; 0.248 with Torsin-1A (Homo sapiens) [8]; 0.182 with Torsin-1A (Homo sapiens) [9]; -0.04 in [10]. The compound also registered a composite z-score in test [12] of 0.498. Moreover, the z-score is -0.506 (inactive) in [2]; -0.579 (inactive) in test [3]; 0.812 (inactive) in test [4]; 0.311 (inactive) in test [5]; -1.5 (inactive) in test [11]; 3.11 (inactive) in test [13]. In addition, the z-score was 0.962 (inactive) in test [14]; 0.566 (inactive) in test [15]; 0.899 (inactive) in test [16]; -1.16 in test [17]; -1.11 (inactive) in [18]; -3.51 (inactive) in [19]. For the same compound, the z-score in test [20] was -2.9.

Turning to `COc1cccc(C)c1NC(=O)O[C@H]1[C@H](OC(=O)Nc2ccccc2)[C@H](OC(=O)Nc2ccccc2)[C@@H](OC)O[C@@H]1CO`, the composite z-score worked out at 0.0166 in [1]; 1.69 in test [6]; 0.0301 in test [7]; 0.513 with Torsin-1A (Homo sapiens) [8]; 1.05 in the test with Torsin-1A (Homo sapiens) [9]; 0.349 in [10]. Moreover, the composite z-score in test [12] is 0.211. In addition, the z-score was -5.44 (inactive) in [2]; 0.365 (inactive) in test [3]; 0.904 (inactive) in [4]; -1.49 (inactive) in test [5]; -1.05 (inactive) in test [11]; 7.38 (inactive) in [13]. Besides, the z-score in test [14] is 1.34 (inactive); in test [15], -0.446 (inactive); in test [16], 0.89 (inactive); in test [17], -0.26; in [18] it was 0.0936 (inactive); in test [19] it was -0.91 (inactive). Further, the z-score in test [20] is -0.89.

Consider `COc1ccc([Si](C)(C)[C@H]2[C@H](CC(=O)N3CCC[C@H]3CO)O[C@@]3(C(=O)N(Cc4ccc(N5C(=O)c6cccc7cccc5c67)cc4)c4ccccc43)[C@@H]2C)cc1`, for which the composite z-score in test [1] was 0.213; in test [6], 0.197; in [7] it was 0.134; in the test with Torsin-1A (Homo sapiens) [8], 0.81; with Torsin-1A (Homo sapiens) [9], 0.397; in test [10], 2.05. The same compound gave a composite z-score in test [12] of 0.0903. Also, the z-score in test [2] is -3.73 (inactive); in [3], 0.0403 (inactive); in [4], 0.543 (inactive); in test [5], -0.594 (inactive); in test [11], -0.0217 (inactive); in test [13] it was 6.9 (inactive). Moreover, the z-score in test [14] is 1.31 (inactive); in test [15] it was 1.72 (inactive); in test [16], 0.771 (inactive); in test [17], 0.298; in test [18] it was 1.86 (inactive); in test [19], 1.19 (inactive). The z-score in [20] stood at 2.62.

With `COCCOC(=O)N1C(=O)[C@@]2(c3ccccc31)[C@H](c1ccccc1OCCO)N1[C@H](c3ccccc3)[C@H](c3ccccc3)OC(=O)[C@H]1[C@@H]2C(=O)N1CCc2cc(OC)c(OC)cc2C1`, the composite z-score in test [1] turned out to be 0.212; in test [6], 0.02; in [7], 0.255; with Torsin-1A (Homo sapiens) [8], 0.517; with Torsin-1A (Homo sapiens) [9], 0.546; in test [10] it was 1.24. Further, the composite z-score in test [12] is 0.433. Also, the z-score in test [2] is -3.53 (inactive); in test [3], -1.04 (inactive); in test [4] it was 0.0736 (inactive); in test [5] it was 2.88 (inactive); in [11], 0.0509 (inactive); in test [13], 2.79 (inactive). Moreover, the z-score in test [14] is 1.2 (inactive); in test [15], 1.68 (inactive); in test [16], 0.654 (inactive); in [17], 0.0753; in test [18] it was 1.15 (inactive); in test [19] it was 0.39 (inactive). Further, the z-score in test [20] was -0.157.

As to `CN(C)C(=O)[C@@]1(CCC(=O)OC(C)(C)C)N=C(c2ccc(OCCCO)cc2)O[C@H]1c1ccccc1N=[N+]=[N-]`, the composite z-score amounted to 1.46 in test [1]; 1.6 in [6]; 0.277 in test [7]; 1.76 in the test with Torsin-1A (Homo sapiens) [8]; 2.25 with Torsin-1A (Homo sapiens) [9]; 0.18 in test [10]. In test [12], this compound had a composite z-score of 0.646. The z-score in [2] was -1.84 (inactive); in test [3], -0.0215 (inactive); in [4], 1.31 (inactive); in test [5], -1.33 (inactive); in test [11] it was 0.0366 (inactive); in test [13], 32.9 (active). In addition, the z-score was 32.2 (active) in test [14]; 1.78 (inactive) in test [15]; 3.02 (inactive) in [16]; -0.192 in test [17]; -3.57 (inactive) in test [18]; 0.0136 (inactive) in test [19]. For the same compound, the z-score in test [20] is -1.97.

For `O=C1O[C@@H](c2ccccc2)[C@@H](c2ccccc2)N2[C@@H](c3ccc(O)cc3)[C@]3(C(=O)Nc4ccc(C#CC5=CCCCC5)cc43)[C@@H](C(=O)Nc3nc4ccccc4s3)[C@H]12`, the composite z-score turned out to be 0.61 in test [1]; 1.26 in [6]; 1.37 in [7]; 0.828 in the test with Torsin-1A (Homo sapiens) [8]; 0.221 with Torsin-1A (Homo sapiens) [9]; 1.59 in [10]. This compound also displayed a composite z-score in test [12] of 1.53. Further, the z-score in [2] was -1.77 (inactive); in [3], -1.05 (inactive); in test [4], -1.02 (inactive); in test [5] it was -1.09 (inactive); in test [11], 0.542 (inactive); in test [13], 0.0488 (inactive). Besides, the z-score was 1.36 (inactive) in test [14]; 2.66 (inactive) in [15]; 1.6 (inactive) in test [16]; -0.227 in test [17]; 1.35 (inactive) in test [18]; 0.617 (inactive) in test [19]. In addition, the z-score in test [20] was -0.146.
